# In PubChem BioAssay (NCI):
# “And” between values parts separate entries of the source, which are not always exact repeats. Equal entries are not always repeated. The panel holds about 83,000 compounds, 20% with a hit somewhere; the sample as a whole holds those more often.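 Each cell line was grown in a 96-well plate and treated with one concentration of compound for 48 hours. Values below 10 were considered active.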 Values without a mark were called inactive. The source made the active and inactive calls.
# System: MDA-MB-468 breast
# Experiment: NCI-60 one-dose screen, 48 h (100 = growth as untreated, 0 = no growth, -100 = all killed)
# Settings: 10 µM unless noted
row,SMILES,growth
1,CCN1CCN(C(=O)[C@]23CC[C@@H](C)[C@H](C)[C@@H]2C2=CC[C@@H]4[C@@]5(C)CCC(=O)C(C)(C)[C@@H]5CC[C@@]4(C)[C@]2(C)CC3)CC1,-7.11% (active)
2,Cn1cc(-c2cc3c(Nc4ccc(CC(=O)Nc5cc(C(C)(C)C)on5)cc4)ncnc3[nH]2)cn1,-74.3% (active) and -62.1% (active)
3,Cc1ccc(O)c(C(=O)c2ccccc2Cl)c1,106%
4,Oc1ccccc1-c1nnc(COc2ccc(Cl)cc2Cl)o1,58.7%
5,Cc1cc(=O)oc2c1ccc1oc(C#N)c(C)c12,114%
6,CC(C)=CCC[C@](C)(O)[C@H]1CC[C@]2(C)[C@@H]1CC[C@@H]1[C@@]3(C)CC[C@H](N)C(C)(C)[C@@H]3CC[C@]12C,62%
7,Cc1ncc(C(=O)Nc2ccc(CN3CCN(C)CC3)c(C(F)(F)F)c2)cc1C#Cc1cnc(N)c2cnccc12,-6.82% (active)
8,CCOc1cc(Br)c(C(C)NC(=O)c2cccc(OC)c2)cc1OCC (stereo not given),52.6%
9,O=C(Nc1ccc(-c2nc(N3CCOCC3)c3cccn3n2)cc1)Nc1cccnc1,-37.9% (active)
10,O=C(O[C@@H]1Cc2c(O)cc(O)cc2O[C@@H]1c1cc(O)c(O)c(O)c1)c1cc(O)c2c(c1)OCO2,109%
11,CC(O)c1ncc(/C=C2\SC(=S)N(Cc3ccccc3)C2=O)s1 (stereo not given),65.6%
12,Cc1nc2cc(Nc3nc(Nc4ccc(F)cc4)nc(-c4cccs4)n3)ccc2n1Cc1ccccc1,33.2%
13,CSc1ccc(/C(=N/N=C(N)N)c2ccc(Cl)cc2)cc1,-36.1% (active)
14,Nc1ncnc2c1c(-c1cccc(Cl)c1)nn2CC(=O)N1CCOCC1,98.6%
15,N#Cc1c(N)nc2c(C#N)c(NC(=O)c3ccccc3)nn2c1-c1ccccc1,94.1%
16,CC1=NN(c2cccc(Cl)c2)C(=O)/C1=C\c1cn(CC(O)CN2CCCCC2)c2ccccc12 (stereo not given),23.7%
17,O=[N+]([O-])c1ccccc1NC1c2ccccc2Oc2ccccc21,30.6%
18,CN(C)CCN1C(=O)c2ccc3c4c(ccc(c24)C1=O)C(=O)N(CCN=C=S)C3=O,-88.8% (active)
19,CCNc1nc2cc(Nc3ccnc4cc(Cl)ccc34)ccc2o1,41.2%
20,Cc1cn(C2CCCCO2)c(=O)nc1NO (stereo not given),65%

row,SMILES,growth
1,CCOC(=O)c1ccc2[nH]c(O)c(C(=Nc3ccc(N(C)C(=O)CN4CCN(C)CC4)cc3)c3ccccc3)c2c1,-84.4% (active)
2,Cc1nc2ccccc2c(/C=C/c2ccc(Cl)cc2)c1C(=O)/C=C/c1ccc(Cl)cc1,-50.9% (active)
3,NC(CSC(c1ccccc1)(c1ccccc1)c1cccc2ccccc12)C(=O)O (stereo not given),86%
4,COC(=O)c1ccc(-n2cc(CCCOS(=O)(=O)c3ccc(F)cc3)nn2)cc1,108%
5,CCCCCCCCN=C(NCCCCCCCC)SCc1cccc2ccccc12,-93.9% (active)
6,O=C(Nc1ccc(Cl)cc1)C1=NCCCCN1,111%
7,CC(C)N(CCOC(=O)Nc1ccccc1Cl)C(C)C,104%
8,COc1ccc(/C=C(/c2ccccc2)[N+](=O)[O-])cc1,-77.6% (active)
9,C[C@]12CC[C@@H]3c4ccc(O)c(N)c4CC[C@H]3[C@@H]1CC[C@@H]2O,59.8%
10,CCN1C(=O)N(CC)C2C1NN=c1s/c(=C\c3ccc[nH]3)c(=O)n12 (stereo not given),5.56% (active)
11,COc1ccc(/C=N/NC(=O)c2cn(C3CC3)c3c(OC)c(N4CC5CCCNC5C4)c(F)cc3c2=O)cc1 (stereo not given),89.4%
12,O=c1oc2ccc(-c3ccc(F)cc3F)cc2c(=O)n1-c1ccc(Br)cc1F,47.3%
13,COc1cc(CNC(=O)CCCC/C=C/C(C)C)ccc1OCc1cn(-c2ccc(C(F)(F)F)cc2)nn1,84.8%
14,COC(OC)C1(c2ccccc2)NC(=O)NC1=O (stereo not given),113%
15,COc1c(Cl)ccc2c(-c3nc4cc(Cl)c(F)cc4s3)cc(=O)oc12,80%
16,CCCCCc1ccc(S(=O)(=O)Nc2cccc(-c3csc(NC(=O)CCCCCN4CCN(C)CC4)n3)c2)cc1,79%
17,CN(C)CCOC(=O)Nc1nc2ccc(Sc3ccccc3)cc2[nH]1,2.02% (active)
18,O=C(O)c1c2c(nc3ccccc13)Cc1ccccc1-2,128% and 89.3%
19,Cc1ccc([N+](=O)[O-])cc1NC(=O)Nc1cccc(F)c1,26.9%
20,COc1cc(C(=O)c2cc(C)c3[nH]c4ccc(O)cc4c3c2C)cc(OC)c1OC,-22.7% (active)
